Reference: PMC5540273 (PLoS ONE, 2017)

Experiments:
Conditions in all cases: concentration: 1 μM,replicates: in singlicate; n = 1
PIP5K1A = test system: PIP5K1A
PIP5K1C = test system: PIP5K1C
PIP5K2B = test system: PIP5K2B
PIP5K2C = test system: T1, PIP5K2C
T1 construct: gene PIP4K2C

PKAC-alpha = test system: T2, PKAC-alpha
T2 construct: gene PRKACA

PKAC-beta = test system: T3, PKAC-beta
T3 construct: gene PRKACB

PKMYT1 = test system: PKMYT1
PKN1 = test system: PKN1
PKN2 = test system: PKN2
PLK1 = test system: PLK1
PLK2 = test system: PLK2
PLK3 = test system: PLK3
PLK4 = test system: PLK4
PRKCD = test system: PRKCD
PRKCE = test system: PRKCE
PRKCH = test system: PRKCH
PRKCI = test system: PRKCI
PRKCQ = test system: PRKCQ
PRKD1 = test system: PRKD1
PRKD2 = test system: PRKD2
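Also: KINOMEscan kinase panel screen.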

SMILES	%Inh (PIP5K1A) [%]	%Inh (PIP5K1C) [%]	%Inh (PIP5K2B) [%]	%Inh (PIP5K2C) [%]	%Inh (PKAC-alpha) [%]	%Inh (PKAC-beta) [%]	%Inh (PKMYT1) [%]	%Inh (PKN1) [%]	%Inh (PKN2) [%]	%Inh (PLK1) [%]	%Inh (PLK2) [%]	%Inh (PLK3) [%]	%Inh (PLK4) [%]	%Inh (PRKCD) [%]	%Inh (PRKCE) [%]	%Inh (PRKCH) [%]	%Inh (PRKCI) [%]	%Inh (PRKCQ) [%]	%Inh (PRKD1) [%]	%Inh (PRKD2) [%]
Cc1ccc(-n2nc(C(C)(C)C)cc2NC(=O)Nc2ccc(OCCN3CCOCC3)c3ccccc23)cc1 [GW839464]	0	37	23	19	0	34	21	100	0	24	0	0	2	21	15	0	20	0	0	20
O=C(NCCCN1CCOC1=O)c1cnc(NCc2cc(Cl)ccc2Cl)nc1NC1CCCC1	0	39	0	7	4	6	27	0	10	0	0	4	17	3	14	8	23	0	23	0
Cc1n[nH]c2ccc(-c3cc(OC[C@@H](N)Cc4ccccc4)cnc3-c3ccoc3)cc12.O=C(O)C(F)(F)F.O=C(O)C(F)(F)F [GSK507358]	0	38	41	31	98.9	98	0	33	9	3	0	0	0	99.8	95.5	95.9	33	95.4	91.4	99.2
C[C@@H]1CCN(C(=O)CC#N)C[C@@H]1N(C)c1ncnc2[nH]ccc12	0	0	0	0	0	0	20			0	0	0	0	18	45	12	5	0	0	0
Cc1cc(C(=O)Nc2ccc(Oc3ccc4nc(NC(=O)C5CC5)cn4n3)cc2)nn1-c1ccccc1	3	27	50	22	0	21	0	0	11	0	0	0	0	9	0	0	44	0	0	0
CC(C)Nc1cc(-c2ccc3c(N)n[nH]c3c2)nc(N)n1 [GSK2221681]	56	28	32	0	0	0	0	29	0	0	0	0	0	0	0	0	11	12	0	0
NC(=O)c1cc(-c2ccccc2)cc2c(C3CCNCC3)c[nH]c12 [GSK301362]	0	33	14	75	0	11	17	50	0	10	34	0	0	40	46	71	35	64	37	2
CCN(CC)CCOc1ccc(Nc2ncc3cc(-c4c(Cl)cccc4Cl)c(=O)n(C)c3n2)cc1 [SB-601273]	72	82	16	90.7	26	0	98.6	57	6	26	27	52	30	0	22	0	26	27	93.3	93.6
C[C@@H](Oc1cc(-c2cnn(C3CCNCC3)c2)cnc1N)c1c(Cl)ccc(F)c1Cl	0	0	79	0	0	0	0	2	0	0	17	17	88	20	2	0	24	26	61	31
CCn1c(-c2nonc2N)nc2c(C#CC(C)(C)O)nc(OCCN)cc21.Cl.Cl [GSK902056]	1	86	9	13	67	81	8	8	0	0	0	0	3	81	97.9	96.5	20	89	14	14
CN(C)CCOc1ccc(-c2cc(-c3c[nH]nc3-c3ccccn3)ccn2)cc1 [GW835314]	0	16	26	8	10	0	0	100	3	42	21	0	2	23	11	8	14	100	89	96.1
CN(C)CC(O)COc1ccc(Nc2nccc(-c3cnn4nc(N5CCOCC5)ccc34)n2)cc1 (centres unmarked) [GW767488]	37	24	77	82	0	0	9	13	38	37	28	35	63	14	0	0	36	21	93.7	98.2
CNC(=O)c1ccccc1Sc1ccc2c(/C=C/c3ccccn3)n[nH]c2c1	12	0	12	0	0	0	100	0	0	0	40	34	97.7	4	58	0	9	3	0	8
Nc1nc(Nc2ccccc2)cc(-c2ccc3c(N)n[nH]c3c2)n1 [GSK2225749]	46	82	38	61	0	0	0	50	0	0	0	0	6	8	0	0	20	0	0	0
